Data from publication PMC5540273 (PLoS ONE, 2017).

Assays:
Conditions in all cases: concentration: 1 μM, replicates: in singlicate; n = 1
EPHB4 = tested on: EPHB4
EPHB6 = tested on: EPHB6
ERBB2 = tested on: ERBB2
ERBB3 = tested on: ERBB3
ERBB4 = tested on: ERBB4
ERK1 = tested on: T1, ERK1
T1 construct: gene MAPK3

ERK2 = tested on: T2, ERK2
T2 construct: gene MAPK1

ERK3 = tested on: T3, ERK3
T3 construct: gene MAPK6

ERK4 = tested on: T4, ERK4
T4 construct: gene MAPK4

ERK5 = tested on: T5, ERK5
T5 construct: gene MAPK7
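Further: KINOMEscan kinase panel screen.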

Row | SMILES | %Inh (EPHB4) [%] | %Inh (EPHB6) [%] | %Inh (ERBB2) [%] | %Inh (ERBB3) [%] | %Inh (ERBB4) [%] | %Inh (ERK1) [%] | %Inh (ERK2) [%] | %Inh (ERK3) [%] | %Inh (ERK4) [%] | %Inh (ERK5) [%]
1 | COC(=O)c1cccc(NC(=O)NC2CCN(c3ccnc(Nc4ccc(OC)cc4)n3)C2)c1 (centres unmarked) [GSK1379746] | 19 | 37 | 65 | 24 | 23 | 0 | 0 | 5 | 2 | 6
2 | Cn1cncc1C(=O)NC1CCN(c2ccnc(Nc3ccc(F)cc3)n2)C1 (centres unmarked) [GSK1379717] | 14 | 15 | 0 | 0 | 5 | 0 | 0 | 0 | 0 | 0
3 | c1ccc(-c2ccnc3[nH]ccc23)cc1 [SB-693578] | 1 | 29 | 33 | 14 | 0 | 0 | 3 | 0 | 1 | 0
4 | CNc1cc(-c2ccc3c(N)n[nH]c3c2)nc(N)n1 [GSK2224810] | 19 | 0 | 32 | 0 | 0 | 0 | 0 | 3 | 7 | 0
5 | COc1ccc(CSc2nnc(-c3ccc4nccn4c3)o2)cc1C(F)(F)F | 16 | 0 | 0 | 9 | 0 | 0 | 0 | 18 | 0 | 1
